Measurements: ChEMBL document CHEMBL3988442, “University of Dundee, Small-Polar-MMV Screening Library” (2021)

Target: Shiga toxin 2 (Escherichia coli O157:H7) (UniProt P09385+P09386)
Assay: E. coli 0.157:H7 Shiga Toxin SOP - stx2 screening assay
Type: functional
Parameters: scale not given: direction of the effect not stated beside the values
Settings: 30 µM

Compound	Percent Effect [%]
CCCc1nc(C)c(C(=O)NS(=O)(=O)c2ccc(C#N)cc2)s1	8.1
CCn1nc(C)c2nnn(CC(=O)Nc3cccc(Cl)c3)c(=O)c21	-43.6
CC(O)CN1CCN(C(=O)c2cc3ccccc3[nH]c2=O)CC1 (stereo not given)	2.32
Cc1cccc(-c2ccc(C(=O)NCC3CCOC3)c(=O)[nH]2)c1 (stereo not given)	15.2
O=C1NC2(CCN(Cc3nccs3)CC2)CC1c1ccncc1 (stereo not given)	2.04
COc1ccc(CN2CC[C@H](NC(C)=O)[C@@H](O)CC2)c(OC)c1	-14.9
CO[C@@H]1CC[C@@H](N(C)C(=O)COc2ccc(F)cc2)[C@H]1O	28.3
OC(CN1CCN(Cc2ccc(F)c(F)c2)CC1)C1CC1 (stereo not given)	-0.879
Cc1cnn(C2CCCN(C(=O)c3cnc4ccccc4n3)C2)c1 (stereo not given)	25.1
COCCN1CCC(NC(=O)C2(c3cc(C)cc(C)c3)CC2)CC1	22.9
Cc1cc(C)n(CC2CCCCN2Cc2cscn2)n1 (stereo not given)	25.2
CSc1ccc(S(=O)(=O)N2CCCCC2CCNC(C)=O)cc1 (stereo not given)	-4.85
c1cnc(-c2nc(CN3CCCC(Cn4cncn4)C3)cs2)nc1 (stereo not given)	20.5
CC(C)n1c(C2CCCN(Cc3ccnn3C)C2)nc2ccccc21 (stereo not given)	1.29
CC1(C)CC(N2Cc3nc(N)ncc3C2=O)CC(C)(C)N1	-32.6
CC(C)C(=O)N1CCN(Cc2cc(-c3ccncc3)nn2C)CC1	-50.3
c1cnnc(N2CCCC(NCc3nc(C4CC4)no3)C2)c1 (stereo not given)	-18.7
Cc1cnn(CCNCC(=O)NCc2ccccc2)c1	10.2
CC(=O)N1CCN(C(=O)NCc2csc(Br)c2)CC1	5.42
Cc1noc(C)c1CNc1cc(N2CCCC2CO)ncn1 (stereo not given)	-11.6
